Source: PubChem (several laboratories)
Rin1-Abl PPI inh: inhibitors of human Rin1-Abl protein interaction. TR-FRET Rin1/Abl binding, biochemical. inhibition, % at 7.35 µM. 0.4% of 360,000 active. AID 588664; in the data active = inhibition above about 5%, passing the limit was not always enough
PfM18AAP inh-1: PfM18AAP enzyme inhibition; inhibition, % at 7.35 µM; 1.2% of 290,000 active; recombinant PfM18AAP, H-Glu-NHMec fluorogenic cleavage;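 active = inhibition above the campaign mean inhibition over all tested compounds plus 3 SD, cut at about 28% in these data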
CTSL1 counter-1: counter-screen for PFM18AAP inhibitors: inhibitors of F. hepatica cathepsin L1. recombinant F. hepatica cathepsin L1, Z-Leu-Arg-MCA fluorescence. inhibition, % at 5.96 µM. 0.49% of 300,000 active. AID 1906;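 active = inhibition above the mean of all tested compounds plus 3 SD, set per screening campaign, cut at about 17% in these data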
Calb FLC: C. albicans growth modulation with fluconazole; C. albicans CaCi-2 (fluconazole-resistant clinical isolate) + fluconazole, Alamar Blue growth, 48 h; growth inhibition, % (concentration not given with the values); 0.57% of 300,000 active; AID 1979;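 active = growth inhibition above about 58% in most replicates, limit read from the data, passing the limit was not always enough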;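 also: all wells also contain fluconazole at 8 µg/ml as a sub-toxic cotreatment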
PfM18AAP inh-2: confirmation of Plasmodium falciparum M18 aspartyl aminopeptidase inhibitors; shares compounds with PfM18AAP inh-1; recombinant PfM18AAP, H-Glu-NHMec fluorogenic cleavage; inhibition, % at 7.35 µM; 28% of 2,400 active; AID 2170;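 active = mean inhibition over replicate wells above the hit cutoff set for the earlier primary screen, cut at about 29% in these data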
CTSL1 counter-2: counter-screen for PFM18AAP inhibitors: confirmation of human cathepsin L inhibitors; shares compounds with PfM18AAP inh-1; purified cathepsin L1, Z-Leu-Arg-MCA fluorescence; inhibition, % at 5.96 µM; 2,400 tested, under 10 active;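 active = average inhibition across replicates above the hit cutoff set in the earlier primary screen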
Large screens that a line does not name were inactive (follow-up assays come after a bar, where shown). This is a sample that favours compounds with a hit; in the whole collection about 2.1% have one here.

O=C(COC(=O)c1ccc([N+](=O)[O-])s1)NC(c1ccccc1)c1ccccc1	none
Cc1ccc(S(=O)(=O)N2CCOCC2)cc1NC(=O)CNCc1cccnc1	none
CCCS(=O)(=O)NC(=O)C1(C)CCCN(C(=O)c2cccc(C(F)(F)F)c2)C1 (centres undefined)	none (no result: PfM18AAP inh-1, CTSL1 counter-1, Calb FLC)
O=C(NNc1ccc(F)cc1F)c1c(F)cccc1Cl	PfM18AAP inh-1 33.0 | PfM18AAP inh-2 inactive | CTSL1 counter-2 inactive
CC1(C)CC(=O)C(Sc2ccc(Br)cc2)=C(O)C1	none
CC1CCCN1CC#CC(O)(c1ccccc1)c1ccccc1 (centres undefined)	none
COc1ccc(OCc2cc(-c3ccc(Cl)cc3)no2)cc1	none
CC(=S)/C=C1\Sc2ccccc2N1C	PfM18AAP inh-1 37, Calb FLC 117 | PfM18AAP inh-2 inactive | CTSL1 counter-2 inactive
CCc1noc(C)c1C(=O)N1CCC(CCC(=O)Nc2cccc(C)c2)CC1	none
Nc1ccc(O)cc1C(=O)OCC(=O)c1ccc(C2CCCCC2)cc1	PfM18AAP inh-1 35.5 | PfM18AAP inh-2 inactive | CTSL1 counter-2 inactive
CC[n+]1c(/C=C(/C)SC)sc2ccccc21	PfM18AAP inh-1 49 | PfM18AAP inh-2 inactive | CTSL1 counter-2 inactive
Cc1cc(C)n2c(=S)[nH]nc2n1	PfM18AAP inh-1 81 | PfM18AAP inh-2 72 | CTSL1 counter-2 inactive
COc1ccc(NC(=O)Nn2cnnc2)cc1OC	PfM18AAP inh-1 55 | PfM18AAP inh-2 44 | CTSL1 counter-2 inactive
CC(=O)N/C(=C/c1ccc([N+](=O)[O-])cc1)C(=O)O	PfM18AAP inh-1 32 | PfM18AAP inh-2 inactive | CTSL1 counter-2 inactive
COc1ccccc1NC(=O)Nn1cnnc1	PfM18AAP inh-1 65 | PfM18AAP inh-2 51 | CTSL1 counter-2 inactive
CNC(=S)NNc1nc(N2CCOCC2)nc(N2CCOCC2)n1	PfM18AAP inh-1 41 | PfM18AAP inh-2 inactive | CTSL1 counter-2 inactive
Cn1c(CNC(=O)c2ccco2)nnc1SCCOc1ccccc1	none (no result: CTSL1 counter-1)
O=C(/C=C/c1ccc(O)cc1)c1ccccc1	none
CC(=O)N(CN1C(=O)c2ccccc2C1=O)c1cccc(C)c1	none
O=C(NNC(=S)NCc1ccc(Cl)cc1)c1cccnc1	none
CCn1cc(CCCC(=O)NCc2ccc(OC)cc2)c2ccccc21	none (no result: CTSL1 counter-1)
COc1ccc(-c2nc3c(-c4ccccc4)cnn3cc2C)cc1F	CTSL1 counter-1 20.3
COc1ccc(-n2c(Cn3nc(C(F)(F)F)cc3C)n[nH]c2=S)cc1	PfM18AAP inh-1 32.1 | PfM18AAP inh-2 inactive | CTSL1 counter-2 inactive
CC(C)c1cc2c(c(O)c1O)[C@@]13CCCC(C)(C)C1CC2OC3=O (some centres undefined)	PfM18AAP inh-1 67.5 | PfM18AAP inh-2 47.8 | CTSL1 counter-2 inactive
COc1cc(-c2nnc(NC(=O)c3ccc(S(=O)(=O)N4CCOCC4)cc3)o2)cc(OC)c1OC	Calb FLC 90.4 (no result: Rin1-Abl PPI inh)
CCCCOc1ccc(/C=C/C2=CC(C)(C)NC(=S)N2)cc1OCC	none
Cc1ccc(NC2=C(N3CCCCC3)C(=O)c3ccccc3C2=O)cc1	CTSL1 counter-1 34.3
Cc1ccc(CN(Cc2ccco2)C(=O)c2ccco2)cc1	none
O=C(Nc1ccc(F)cc1)Nc1ccc([N+](=O)[O-])cn1	none
COc1ccc(C(=O)N2CCCN(C)CC2)cc1S(=O)(=O)N(C)Cc1ccccc1	none (no result: PfM18AAP inh-1, CTSL1 counter-1, Calb FLC)
O=C(COc1ccc(Br)cc1Cl)Nn1cnnc1	PfM18AAP inh-1 42.6 | PfM18AAP inh-2 42.3 | CTSL1 counter-2 inactive
CCN(CC)S(=O)(=O)c1ccc(OC)c(NC(=O)c2ccc([N+](=O)[O-])cc2)c1	Calb FLC inconclusive
C=CCNC(=S)NNc1nc(N2CCCC2)nc(N2CCCC2)n1	PfM18AAP inh-1 54 | PfM18AAP inh-2 inactive | CTSL1 counter-2 inactive
C=CCn1c2ccccc2c2n[nH]c(=S)nc21	PfM18AAP inh-1 40 (no result: CTSL1 counter-1) | PfM18AAP inh-2 inactive | CTSL1 counter-2 inactive
CC1(C)CC(=O)C(C(=S)Nc2ccccc2)=C(NC2CC(C)(C)NC(C)(C)C2)C1	PfM18AAP inh-1 47.1 | PfM18AAP inh-2 inactive | CTSL1 counter-2 inactive
COc1cc([N+](=O)[O-])cc(/C=N/NC(=O)c2ccc(C)nc2)c1O	none
O=C(Nc1nc2ccc(S(=O)(=O)N3CCCCC3)cc2s1)c1cccnc1	none
O=c1nc(N/N=C/C=C/c2ccccc2)cn[nH]1	PfM18AAP inh-1 41.2, Calb FLC inconclusive | PfM18AAP inh-2 inactive | CTSL1 counter-2 inactive
CC1=NN(C(N)=S)C(=O)C1N=Nc1cccc2ccccc12 (centres undefined)	Calb FLC 108.0 (no result: Rin1-Abl PPI inh)
O=C1CCCN1C(=O)COc1ccccc1[N+](=O)[O-]	none (no result: PfM18AAP inh-1)
O=C(NNc1ccc(-c2csnn2)cc1)c1ccccc1C(F)(F)F	PfM18AAP inh-1 40 | PfM18AAP inh-2 inactive | CTSL1 counter-2 inactive
CCNC(=S)NNc1nc(N2CCOCC2)nc(N2CCOCC2)n1	PfM18AAP inh-1 47 | PfM18AAP inh-2 30 | CTSL1 counter-2 inactive
Cc1cc(C)nc(SCC(=O)c2ccc(C)c(C)c2)n1	none
Oc1c(CN2CCN(c3ccccn3)CC2)cc(Cl)c2cccnc12	none
CC/C(=C/c1sc2ccccc2[n+]1CC)SC	PfM18AAP inh-1 46 | PfM18AAP inh-2 inactive | CTSL1 counter-2 inactive
CCCCCC(=O)NNC(=S)NC(=O)c1cccc([N+](=O)[O-])c1	PfM18AAP inh-1 35, Calb FLC 85 | PfM18AAP inh-2 inactive | CTSL1 counter-2 inactive
Cc1ccc(Cl)cc1NC(=S)N(C)N	none
CC(C)(C)c1ccc(SCC(N)=O)cc1	Calb FLC 80.8
CCC(C(=O)Nc1cc(C(=O)Nc2cc(C)ccn2)ccc1Cl)c1ccccc1 (centres undefined)	none
CCc1noc(C)c1C(=O)Nc1cc(S(=O)(=O)N2CCOCC2)ccc1OC(C)C	none (no result: PfM18AAP inh-1)
O=C(Nc1nc2ccc(S(=O)(=O)N3CCCCC3)cc2s1)c1ccncc1	Calb FLC 103.1
COc1ccc2c(-c3ccccc3)cc(N3CCOCC3)nc2c1	PfM18AAP inh-1 50.5 | PfM18AAP inh-2 inactive | CTSL1 counter-2 inactive
Nc1c(S(=O)(=O)c2cccc(Cl)c2)c2nc3ccccc3nc2n1/N=C/c1ccc(O)c(O)c1	PfM18AAP inh-1 44, Calb FLC 85 (no result: Rin1-Abl PPI inh) | PfM18AAP inh-2 inactive | CTSL1 counter-2 inactive
CC(C)C(=O)NNc1nc2ccccc2s1	none
COCCn1c(SCC(=O)NC2CCCCC2)nnc1-c1ccncc1	none
O=C(CN1C(=O)NC2(CCCc3ccccc32)C1=O)N1CCCCC1 (centres undefined)	none (no result: PfM18AAP inh-1)
O=C(O)c1cccc(NC(=S)N/N=C/c2ccccn2)c1	none
Cc1cnc(C(=O)Nc2nnc(SCc3c(Cl)cccc3Cl)s2)cn1	none
Nc1nc(-c2cc(O)ccc2[N+](=O)[O-])cc(-c2ccccc2)c1[N+](=O)[O-]	PfM18AAP inh-1 46 (no result: CTSL1 counter-1) | PfM18AAP inh-2 inactive | CTSL1 counter-2 inactive
